Measurements as given in PubChem BioAssay (NCI).
Compounds without any hit were thinned out: in the full panel of roughly 79,000, 15% have a hit. The source made the active and inactive calls. No stated cut-off is given here; in the data, active means growth inhibition above about 70%; inactive means the rest.

What was measured:
[1] = NCI Yeast Anticancer Drug Screen. Data for the rad52 strain (AID 147);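 further: 0% = growth of vehicle-treated control cultures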; conditions: S. cerevisiae rad52 mutant growth inhibition, active compounds read high
Procedure, shortened: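 The repair-mutant yeast strain was incubated with compounds, then growth was read and inhibition derived relative to vehicle.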

[2] = NCI Yeast Anticancer Drug Screen. Data for the wt1 strain (AID 149);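 further: 0% = growth of vehicle-treated wt1 cultures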; conditions: S. cerevisiae wt1 strain (SPY 50644) growth inhibition, active compounds read high
Procedure, shortened: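 wt1 strain grown with compound or vehicle; inhibition taken from the growth difference.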

[3] = NCI Yeast Anticancer Drug Screen. Data for the rad50EPP+ strain (AID 151);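 further: 0% = growth of vehicle-treated control cultures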; conditions: S. cerevisiae rad50 mutant strain, active compounds read high
Procedure, shortened: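 Vehicle-normalised growth inhibition; rad50EPP+ yeast strain, altered in DNA damage repair, compound-treated.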

[4] = NCI Yeast Anticancer Drug Screen. Data for the rad50 strain (AID 155);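 further: 0% = growth of vehicle-only cultures of the same strain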; conditions: S. cerevisiae rad50 strain growth inhibition, active compounds read high
Procedure, shortened: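 DNA repair mutant yeast, compound exposure, growth read-out; inhibition is taken relative to vehicle.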

[5] = NCI Yeast Anticancer Drug Screen. Data for the mec2-1 strain (AID 157); conditions: S. cerevisiae mec2-1 strain, active compounds read high
Procedure, shortened: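 Mutant yeast (mec2-1) grown with compound; growth inhibition relative to vehicle control reported.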

[6] = NCI Yeast Anticancer Drug Screen. Data for the rad14 strain (AID 159);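 further: 0% = growth of vehicle-treated control cultures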; conditions: S. cerevisiae rad14 strain growth inhibition, active compounds read high
Procedure, shortened: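 DNA repair-defective yeast, compound-exposed; % growth inhibition derived by comparison with vehicle-treated controls.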

[7] = NCI Yeast Anticancer Drug Screen. Data for the sgs1 mgt1 strain (AID 161);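 further: 0% = growth of cultures given vehicle only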; conditions: S. cerevisiae sgs1 mgt1 strain, active compounds read high
Procedure, shortened: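 Growth of a repair-deficient yeast mutant was monitored after compound treatment and expressed as inhibition relative to vehicle-treated cultures.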

[8] = NCI Yeast Anticancer Drug Screen. Data for the CLN2oe strain (AID 163);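 further: 0% = growth of vehicle-only control cultures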; conditions: S. cerevisiae CLN2oe strain, active compounds read high
Procedure, shortened: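 Compounds are applied to yeast harbouring a defined cell-cycle control change; reduced growth compared with vehicle-treated controls gives the value.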

[9] = NCI Yeast Anticancer Drug Screen. Data for the cln2 rad14 strain (AID 165);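 further: 0% = growth equal to vehicle treated cultures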; conditions: S. cerevisiae cln2 rad14 strain, active compounds read high
Procedure, shortened: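 Readout is yeast growth inhibition versus vehicle-treated controls, using a strain with cln2 and rad14 alterations exposed to compound.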

[10] = NCI Yeast Anticancer Drug Screen. Data for the bub3 strain (AID 167); conditions: S. cerevisiae bub3 mutant strain, active compounds read high
Procedure, shortened: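 In this screen, a yeast mutant lacking normal mitotic checkpoint function is challenged with compound. Relative growth versus vehicle gives the inhibition value.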

[11] = NCI Yeast Anticancer Drug Screen. Data for the wt2 strain (AID 169);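 further: 0% = growth of vehicle-treated yeast cultures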; conditions: S. cerevisiae wt2 strain growth inhibition, active compounds read high
Procedure, shortened: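 Against vehicle-treated controls, the growth of yeast exposed to each compound was compared, and the inhibition was recorded.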

[12] = NCI Yeast Anticancer Drug Screen. Data for the mlh1 strain (AID 171);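 further: 0% = growth of vehicle-treated control cultures of the same strain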; conditions: S. cerevisiae mlh1 strain growth inhibition, active compounds read high
Procedure, shortened: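 Measured: yeast growth. Reference: vehicle-treated controls. Organism: strain with a defined alteration affecting DNA damage repair or cell cycle control, treated with compound.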

[13] = NCI Yeast Anticancer Drug Screen. Data for the sgs1 strain (AID 173);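 further: 0% = growth of vehicle-only control cultures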; conditions: S. cerevisiae sgs1 mutant, active compounds read high
Procedure, shortened: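 Each compound was added to cultures of the altered yeast strain. Growth was recorded, and inhibition was derived by comparison with vehicle controls.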

[14] = NCI Yeast Anticancer Drug Screen. Data for the mlh1 rad18 strain (AID 175); conditions: S. cerevisiae mlh1 rad18 strain growth inhibition, active compounds read high
Procedure, shortened: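 Genetically defined yeast (DNA repair-deficient) exposed to compounds; growth inhibition determined relative to vehicle.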

[15] = NCI Yeast Anticancer Drug Screen. Data for the rad18 strain (AID 177); conditions: S. cerevisiae rad18 mutant growth inhibition, active compounds read high
Procedure, shortened: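 Vehicle-treated cultures served as the baseline for scoring compound-induced growth inhibition in DNA-repair-mutant yeast.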

[16] = at 5.0 µM (retest, dose inferred, filed as 0.5)
[17] = at 50.0 µM (retest, dose inferred, filed as 5.0)

Measured: growth inhibition

OCCN(CCO)c1ccc2c(c1)Cc1ccccc1-2
inactive: [1]; at 1.2 µM -9% | [1]; at 3.7 µM -15% | [1]; at 11.0 µM 3% | [1]; at 33.0 µM 20% | [1]; at 100.0 µM 43% | [2]; at 1.2 µM 0% | [2]; at 3.7 µM 5% | [2]; at 11.0 µM 6% | [2]; at 33.0 µM 6% | [2]; at 100.0 µM 17% | [3]; at 1.2 µM -6% | [3]; at 3.7 µM -3% | [3]; at 11.0 µM 17% | [3]; at 33.0 µM 43% | [3]; at 100.0 µM 53% | [4]; at 1.2 µM -12% | [4]; at 3.7 µM -15% | [4]; [16] 13% | [4]; at 11.0 µM -13% | [4]; at 33.0 µM 34% | [4]; [17] 48% | [4]; at 50.0 µM 34.1% | [4]; at 100.0 µM 65% | [5]; at 1.2 µM -3% | [5]; at 3.7 µM -4% | [5]; [16] 1% | [5]; at 11.0 µM -4% | [5]; at 33.0 µM -7% | [5]; [17] 12% | [5]; at 50.0 µM -11.8% | [5]; at 100.0 µM 1% | [6]; at 1.2 µM 3% | [6]; at 3.7 µM -4% | [6]; at 11.0 µM 23% | [6]; at 33.0 µM 15% | [6]; at 100.0 µM 31% | [7]; [16] 8% | [7]; at 50.0 µM 52.2% | [8]; at 1.2 µM -9% | [8]; at 3.7 µM -8% | [8]; at 11.0 µM -16% | [8]; at 33.0 µM -11% | [8]; at 100.0 µM -7% | [9]; [16] 6% | [9]; [17] 6% | [9]; at 50.0 µM -2.7% | [10]; at 1.2 µM -9% | [10]; at 3.7 µM -8% | [10]; [16] 2% | [10]; at 11.0 µM -13% | [10]; at 33.0 µM -13% | [10]; [17] 27% | [10]; at 50.0 µM 10.4% | [10]; at 100.0 µM 1% | [11]; at 1.2 µM 5% | [11]; at 3.7 µM 9% | [11]; at 11.0 µM 14% | [11]; at 33.0 µM 29% | [11]; at 100.0 µM 45% | [12]; at 1.2 µM -13% | [12]; at 3.7 µM -7% | [12]; at 11.0 µM -6% | [12]; at 33.0 µM -6% | [12]; at 100.0 µM 26% | [13]; at 1.2 µM -14% | [13]; at 3.7 µM -10% | [13]; at 11.0 µM 13% | [13]; at 33.0 µM 44% | [14]; [16] 23% | [15]; at 1.2 µM -8% | [15]; at 3.7 µM 4% | [15]; at 11.0 µM 18%
active: [7]; [17] 71% | [13]; at 100.0 µM 76% | [14]; [17] 84% | [14]; at 50.0 µM 77.4% | [15]; at 33.0 µM 82% | [15]; at 100.0 µM 90%
